Bioassay records (PubChem)
Rows were chosen to be rich in hits. Some 3.6% of all compounds tested hit in one or more screens of this group.
MITF TRPM1 HTS – activators of MITF-driven TRPM1 promoter activity in SK-MEL-5 cells; SK-MEL-5 TRPM1-promoter luciferase, 24 h; % of positive control, neutral wells = 0; activation, % at 12.5 µM; 300,000 tested, 0.75% active; AID 588334;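 active = mean activation of at least 80% with every replicate also reaching 80%; inconclusive = mean reaches 80% but some replicate falls short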
esBAF inh – inhibitors of esBAF chromatin remodeling in mouse ES cells; reporter increase, % at 12.5 µM; 350,000 tested, 2% active; Bmi1-luciferase knock-in reporter, 24 h; 100% = twice the neutral-well signal; AID 602393; in the data active = activation above about 40%; inconclusive = no clear call, values can overlap the other calls;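 also: a rise in the Bmi1 reporter signal indicates esBAF inhibition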
PHOSPHO1 inh – blocks human PHOSPHO1 phosphatase activity | Q8TCT1 | recombinant PHOSPHO1, absorbance phosphatase assay | inhibition, % at 13.3 µM | 290,000 tested, 1.1% active; in the data active = inhibition above about 60%
Target sequence (Q8TCT1 whole entry, looked up): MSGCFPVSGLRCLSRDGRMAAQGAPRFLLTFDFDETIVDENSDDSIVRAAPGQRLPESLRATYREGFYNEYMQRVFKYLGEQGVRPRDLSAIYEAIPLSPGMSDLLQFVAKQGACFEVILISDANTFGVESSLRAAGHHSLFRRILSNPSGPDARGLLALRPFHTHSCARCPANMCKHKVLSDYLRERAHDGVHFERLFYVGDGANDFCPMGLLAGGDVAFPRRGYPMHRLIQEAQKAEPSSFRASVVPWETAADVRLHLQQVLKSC
APOBEC3G inh – blocks human APOBEC3G single-stranded DNA deamination; Q9HC16; recombinant A3G, ssDNA deamination FAM/TAMRA fluorescence; inhibition, % at 20 µM; 330,000 tested, 0.28% active; AID 493012;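 active = inhibition of at least 40% at 20 µM, with no more than 30% in the related APOBEC3A deaminase screen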
A3A deaminase – human APOBEC3A DNA deaminase inhibition; AID 493011; inhibition, % at 20 µM; 330,000 tested, 0.41% active; P31941; recombinant A3A, FAM/TAMRA ssDNA deamination fluorescence;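 active = at least 40% inhibition at 20 µM here, with at most 30% in a related deaminase screen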
Target sequence (P31941 whole entry, looked up): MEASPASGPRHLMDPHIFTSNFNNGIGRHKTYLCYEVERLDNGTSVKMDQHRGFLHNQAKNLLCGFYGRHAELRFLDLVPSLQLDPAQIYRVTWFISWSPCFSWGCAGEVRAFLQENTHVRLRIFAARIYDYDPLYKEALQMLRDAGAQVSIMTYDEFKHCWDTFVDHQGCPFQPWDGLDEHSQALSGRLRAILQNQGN
Wnt act – activates Wnt/beta-catenin signaling in a reporter cell assay | activator, plate reader | AID 743398 | activation, % at 9.35 µM | 300,000 tested, 1.2% active; in the data active = activation above about 30%, passing the limit was not always enough; inconclusive = no clear call, values can overlap the other calls
Of the large screens only hits and unclear results are named; the others gave an inactive call.

O=[N+]([O-])c1cc(-c2cnc3ccccc3n2)ccc1Oc1ccc(Br)cc1	esBAF inh 44.2 (no result: MITF TRPM1 HTS, Wnt act)
CC(C)=CC(=O)Nc1nnc(-c2ccccc2)s1	none
COc1cc(SC)ccc1C(=O)Nc1ccncc1	none (no result: esBAF inh)
CO[C@@H]1CC[C@H]2CCN(C)C(=O)[C@@H](C)N(C)C(=O)c3cccc(C#N)c3OC[C@@H]1O2	none (no result: MITF TRPM1 HTS, PHOSPHO1 inh, APOBEC3G inh, A3A deaminase, Wnt act)
Cc1cc(NC(=O)c2cc(C)on2)no1	none (no result: Wnt act)
O=C(/C=C/c1ccco1)Oc1ccc(C(=S)N2CCOCC2)cc1	Wnt act 84.0 (no result: esBAF inh)
C[C@@H]1CN([C@@H](C)CO)C(=O)c2cc(/C=C/c3ccccc3)cnc2O[C@@H]1CN(C)S(=O)(=O)c1cn(C)cn1	none (no result: MITF TRPM1 HTS, PHOSPHO1 inh, APOBEC3G inh, A3A deaminase, Wnt act)
CC1Cc2nc(SCC(=O)c3ccccc3)n(Cc3ccccc3)c(=O)c2S1 (stereo not given)	esBAF inh 81 (no result: MITF TRPM1 HTS)
CC(=O)CC1(O)C(=O)N(Cc2ccccc2)c2ccccc21 (stereo not given)	Wnt act 43
CCN(CC)C(=O)CSc1nnc(-c2cc3ccccc3cc2O)n1CC	PHOSPHO1 inh 62.2
O=C1Nc2ccccc2S/C1=C/c1cccs1	Wnt act 34 (no result: MITF TRPM1 HTS, esBAF inh)
COc1ccc(CN2[C@H](CO)[C@H]3c4ccccc4N(C(=O)Nc4ccc(F)cc4)C[C@H]32)cc1	none (no result: MITF TRPM1 HTS, PHOSPHO1 inh, APOBEC3G inh, A3A deaminase, Wnt act)
N/C(=N\OC(=O)COc1ccc(Cl)cc1Cl)c1cccnc1	MITF TRPM1 HTS 142, esBAF inh 56
Cc1ccc(NC(=O)c2cnn(-c3ccccc3)c2C)c(C)c1	Wnt act 44.9
CCN(CC)CCNS(=O)(=O)c1ccc(OC)c(Br)c1	PHOSPHO1 inh 93
CNC[C@H]1Oc2c(NS(=O)(=O)c3ccc(Cl)cc3)cccc2C(=O)N([C@@H](C)CO)C[C@@H]1C	none (no result: MITF TRPM1 HTS, PHOSPHO1 inh, APOBEC3G inh, A3A deaminase, Wnt act)
c1ccc(CNc2ncnc3c2oc2ccccc23)nc1	esBAF inh 65, Wnt act 56
c1ccc(-n2cnnc2SCc2nc3ccccc3s2)cc1	Wnt act 51.1 (no result: MITF TRPM1 HTS)
CCOc1ccc(-c2ccc(SCC(=O)NC3CCCCC3)nn2)cc1	MITF TRPM1 HTS 94.5, esBAF inh inconclusive
CN(C)C(=O)CSc1nnc2sc3ccccc3n12	none
COc1ccc(CN(C)C[C@@H]2OCCCC[C@@H](C)Oc3ccc(NC(=O)Nc4ccc(F)cc4)cc3C(=O)N([C@@H](C)CO)C[C@@H]2C)cc1	none (no result: MITF TRPM1 HTS, PHOSPHO1 inh, APOBEC3G inh, A3A deaminase, Wnt act)
C/[N+]([O-])=C/c1c(OCc2ccccc2)ccc2ccccc12	esBAF inh inconclusive
O=C(Nc1cccc(F)c1)Nc1ccc2c(c1)CCC2	MITF TRPM1 HTS inconclusive, esBAF inh 64, Wnt act 34
S=C1NC2=C(CCC/C2=C\c2ccccc2)C(c2ccccc2)N1 (stereo not given)	none (no result: esBAF inh, Wnt act)
O=C(c1cc(-c2ccc(Cl)cc2Cl)on1)N1CCCCCC1	Wnt act 33
CSc1ccccc1NC(=O)COc1ccccc1Cl	none (no result: Wnt act)
CC(C)NC(=O)N[C@H]1CC[C@H](CC(=O)NCCN2CCCC2)O[C@H]1CO	none (no result: MITF TRPM1 HTS, PHOSPHO1 inh, APOBEC3G inh, A3A deaminase, Wnt act)
O=C(Cc1ccccn1)NCC[C@@H]1CC[C@H](NC(=O)c2ccccc2F)[C@H](CO)O1	none (no result: MITF TRPM1 HTS, PHOSPHO1 inh, APOBEC3G inh, A3A deaminase, Wnt act)
O=C(c1cc(=O)[nH]c2ccccc12)N1CCN(c2ccc([N+](=O)[O-])cc2)CC1	Wnt act 38.9
O=C1CN(C(=O)CSc2nc(-c3ccccc3)cs2)c2ccccc2N1	none (no result: esBAF inh, Wnt act)
Cc1ccc(F)cc1NC(=O)c1ccc(OCC2CCCO2)cc1 (stereo not given)	esBAF inh 47 (no result: PHOSPHO1 inh)
O=C(Nc1cccc2cccnc12)c1cccc2ccccc12	none
C=CCSC1=NNC(c2ccc(C(C)(C)C)cc2)=NN1	esBAF inh 62.8
O=C(NCCc1ccccc1)c1ccc(-n2cnnn2)cc1	esBAF inh 48.4
CC(=O)NC(=S)Nc1ccc(NC(=O)COc2ccc(Cl)cc2Cl)cc1	none (no result: esBAF inh)
CN1C(=O)c2cc(NC(=O)Nc3ccc(F)cc3)ccc2OC[C@H]2O[C@H](CC(=O)NC3CCC3)CC[C@H]21	none (no result: MITF TRPM1 HTS, PHOSPHO1 inh, APOBEC3G inh, A3A deaminase, Wnt act)
O=C(c1ccccc1Cl)N1CCN(S(=O)(=O)c2cccs2)CC1	none
C[C@@H]1CCCCO[C@@H](CN(C)Cc2ccncc2)[C@H](C)CN([C@H](C)CO)C(=O)c2cc(NC(=O)CCCN(C)C)ccc2O1	none (no result: MITF TRPM1 HTS, PHOSPHO1 inh, APOBEC3G inh, A3A deaminase, Wnt act)
CSCCC(=O)N1CCC(n2nccc2NC(=O)c2ccc3c(c2)OCO3)CC1	esBAF inh 60.8
